# Out of some 5,500 compounds screened, about 2,000 (36%) were called active. Another 18% or so got no clear call; they are omitted. Some of the results follow. Values without a mark were called inactive. Rule as the data show it: active = normalized growth mostly below about 0.91 (no sharp cut-off); inconclusive = no clear call, values can overlap the other calls; inactive = mostly above about 0.92.
# Experiment: chemical genetic growth profiling, strain panel (AID 1159580);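 also: tested at 20 µM; growth read once vehicle control cultures reached saturation at 30 °C; 1 = growth at the plate median or of vehicle wells; lower values mean less growth of the strain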
# Conditions: growth OD
# [1] = S. cerevisiae deletion strains, locus YAL013W, strain DEP1, stronger effect = lower value
# [2] = S. cerevisiae deletion strains, locus YBR229C, strain ROT2, stronger effect = lower value
# [3] = S. cerevisiae deletion strains, locus YDL101C, strain DUN1, stronger effect = lower value
# [4] = S. cerevisiae deletion strains, locus YDR150W, strain NUM1, stronger effect = lower value
# [5] = S. cerevisiae deletion strains, locus YEL061C, strain CIN8, stronger effect = lower value
# [6] = S. cerevisiae deletion strains, locus YGR078C, strain PAC10, stronger effect = lower value
# [7] = S. cerevisiae deletion strains, locus YHR030C, strain SLT2, stronger effect = lower value
# [8] = S. cerevisiae deletion strains, locus YHR087W, strain rtc3, stronger effect = lower value
# [9] = S. cerevisiae deletion strains, locus YJL187C, strain SWE1, stronger effect = lower value
# [10] = S. cerevisiae deletion strains, locus YJR043C, strain POL32, stronger effect = lower value
# [11] = S. cerevisiae deletion strains, locus YJR075W, strain HOC1, stronger effect = lower value
# [12] = S. cerevisiae deletion strains, locus YLR039C, strain RIC1, stronger effect = lower value
# [13] = S. cerevisiae deletion strains, locus YLR058C, strain SHM2 (second series), stronger effect = lower value
# [14] = S. cerevisiae deletion strains, locus YLR085C, strain ARP6, stronger effect = lower value
# [15] = S. cerevisiae deletion strains, locus YLR262C, strain YPT6, stronger effect = lower value
# [16] = S. cerevisiae deletion strains, locus YML094W, strain GIM5, stronger effect = lower value
# [17] = S. cerevisiae deletion strains, locus YMR219W, strain ESC1, stronger effect = lower value
# [18] = S. cerevisiae deletion strains, locus YMR263W, strain SAP30, stronger effect = lower value
# [19] = S. cerevisiae deletion strains, locus YNL128W, strain TEP1, stronger effect = lower value
# [20] = S. cerevisiae deletion strains, locus YNL153C, strain GIM3, stronger effect = lower value
# [21] = S. cerevisiae deletion strains, locus YNL298W, strain CLA4 (second series), stronger effect = lower value
# [22] = S. cerevisiae deletion strains, locus YNL322C, strain KRE1, stronger effect = lower value
# [23] = S. cerevisiae deletion strains, locus YNR030W, strain Alg12, stronger effect = lower value
# [24] = S. cerevisiae deletion strains, locus YPL055C, strain LGE1, stronger effect = lower value
# [25] = S. cerevisiae deletion strains, locus YPL241C, strain CIN2, stronger effect = lower value
# [26] = S. cerevisiae deletion strains, locus YPR135W, strain CTF4, stronger effect = lower value
compound,measurement,setting,value
O=C1c2ccccc2C(=O)N1CNc1cccc(Cl)c1,normalized growth,[1],0.983
same,normalized growth,[2],1
same,normalized growth,[3],0.972
same,normalized growth,[4],0.931
same,normalized growth,[5],0.986
same,normalized growth,[6],0.963
same,normalized growth,[7],0.959
same,normalized growth,[8],1
same,normalized growth,[9],1.01
same,normalized growth,[10],0.943
same,normalized growth,[11],0.951
same,normalized growth,"S. cerevisiae deletion strains, locus YKL190W, strain CNB1, stronger effect = lower value",1.02
same,normalized growth,[12],1.01
same,normalized growth,[13],1
same,normalized growth,[14],0.96
same,normalized growth,[15],0.98
same,normalized growth,[16],0.96
same,normalized growth,[17],1
same,normalized growth,[18],0.984
same,normalized growth,[19],1
same,normalized growth,[20],0.94
same,normalized growth,[21],0.943
same,normalized growth,[22],1.01
same,normalized growth,[23],0.95
same,normalized growth,"S. cerevisiae deletion strains, locus YOL006C, strain TOP1, stronger effect = lower value",0.993
same,normalized growth,[24],0.978
same,normalized growth,[25],0.971
same,normalized growth,[26],0.894
same,normalized growth,"S. cerevisiae strains, strain wild type, stronger effect = lower value",1.01
O=C(CNc1cccc(Cl)c1)c1ccc(Cl)cc1,normalized growth,[1],0.971
same,normalized growth,[2],0.933
same,normalized growth,"S. cerevisiae deletion strains, locus YCL061C, strain MRC1, stronger effect = lower value",0.975
same,normalized growth,[3],0.952
same,normalized growth,"S. cerevisiae deletion strains, locus YDL134C, strain PPH21, stronger effect = lower value",0.948
same,normalized growth,[4],0.89
same,normalized growth,[5],0.954
same,normalized growth,[6],0.945
same,normalized growth,"S. cerevisiae deletion strains, locus YGR229C, strain SMI1, stronger effect = lower value",0.935 (active)
same,normalized growth,[7],0.766
same,normalized growth,[8],0.923
same,normalized growth,[9],0.933 (active)
same,normalized growth,[10],0.98
same,normalized growth,[11],0.936
same,normalized growth,[12],0.954
same,normalized growth,[13],0.953
same,normalized growth,[14],0.801
same,normalized growth,[15],0.898
same,normalized growth,[16],0.938
same,normalized growth,[17],0.964
same,normalized growth,[18],0.908
same,normalized growth,"S. cerevisiae deletion strains, locus YMR307W, strain GAS1, stronger effect = lower value",0.862
same,normalized growth,[19],0.973
same,normalized growth,[20],0.97
same,normalized growth,[21],0.937
same,normalized growth,[22],0.951
same,normalized growth,[23],0.89
same,normalized growth,[24],0.832
same,normalized growth,[25],0.899
same,normalized growth,[26],0.824
Cc1cc(C)c2cc(C(=O)NCCNc3ccc(C(F)(F)F)cn3)[nH]c2c1,normalized growth,"S. cerevisiae deletion strains, locus YAR019C, strain CDC15, stronger effect = lower value",0.983
same,normalized growth,"S. cerevisiae deletion strains, locus YBL105C, strain PKC1, stronger effect = lower value",0.971
same,normalized growth,"S. cerevisiae deletion strains, locus YBR135W, strain CKS1, stronger effect = lower value",0.983
same,normalized growth,"S. cerevisiae deletion strains, locus YBR136W, strain MEC1, stronger effect = lower value",0.981
same,normalized growth,"S. cerevisiae deletion strains, locus YBR160W, strain CDC28, stronger effect = lower value",0.97
same,normalized growth,"S. cerevisiae deletion strains, locus YDL017W, strain CDC7, stronger effect = lower value",0.98
same,normalized growth,"S. cerevisiae deletion strains, locus YDL028C, strain MPS1, stronger effect = lower value",0.98
same,normalized growth,[3],0.936
same,normalized growth,"S. cerevisiae deletion strains, locus YDL108W, strain KIN28, stronger effect = lower value",0.972
same,normalized growth,"S. cerevisiae deletion strains, locus YDL132W, strain cdc53, stronger effect = lower value",0.992
same,normalized growth,"S. cerevisiae deletion strains, locus YDL214C, strain PRR2, stronger effect = lower value",0.468 (active)
same,normalized growth,"S. cerevisiae deletion strains, locus YDR052C, strain DBF4, stronger effect = lower value",0.983
same,normalized growth,"S. cerevisiae deletion strains, locus YDR054C, strain cdc34, stronger effect = lower value",0.968
same,normalized growth,"S. cerevisiae deletion strains, locus YDR226W, strain ADK1, stronger effect = lower value",0.983
same,normalized growth,"S. cerevisiae deletion strains, locus YDR477W, strain SNF1, stronger effect = lower value",0.457 (active)
same,normalized growth,"S. cerevisiae deletion strains, locus YER123W, strain YCK3, stronger effect = lower value",0.381 (active)
same,normalized growth,"S. cerevisiae deletion strains, locus YER133W, strain GLC7, stronger effect = lower value",0.487 (active)
same,normalized growth,"S. cerevisiae deletion strains, locus YFL009W, strain cdc4, stronger effect = lower value",0.991
same,normalized growth,"S. cerevisiae deletion strains, locus YFL029C, strain CAK1, stronger effect = lower value",0.985
same,normalized growth,"S. cerevisiae deletion strains, locus YFR003C, strain YPI1, stronger effect = lower value",0.976
same,normalized growth,"S. cerevisiae deletion strains, locus YFR019W, strain FAB1, stronger effect = lower value",0.322 (active)
same,normalized growth,"S. cerevisiae deletion strains, locus YFR028C, strain CDC14, stronger effect = lower value",0.976
same,normalized growth,"S. cerevisiae deletion strains, locus YGR040W, strain KSS1, stronger effect = lower value",0.501 (active)
same,normalized growth,"S. cerevisiae deletion strains, locus YGR052W, strain FMP48, stronger effect = lower value",0.249 (active)
same,normalized growth,"S. cerevisiae deletion strains, locus YGR092W, strain DBF2, stronger effect = lower value",0.225 (active)
same,normalized growth,[7],0.0941 (active)
same,normalized growth,"S. cerevisiae deletion strains, locus YHR079C, strain IRE1, stronger effect = lower value",0.11 (active)
same,normalized growth,"S. cerevisiae deletion strains, locus YHR082C, strain KSP1, stronger effect = lower value",0.125 (active)
same,normalized growth,"S. cerevisiae deletion strains, locus YHR205W, strain SCH9, stronger effect = lower value",0.457 (active)
same,normalized growth,"S. cerevisiae deletion strains, locus YIL147C, strain SLN1, stronger effect = lower value",0.984
same,normalized growth,"S. cerevisiae deletion strains, locus YJL095W, strain BCK1, stronger effect = lower value",0.102 (active)
same,normalized growth,"S. cerevisiae deletion strains, locus YJL128C, strain PBS2, stronger effect = lower value",0.961
same,normalized growth,"S. cerevisiae deletion strains, locus YJL157C, strain FAR1, stronger effect = lower value",0.501 (active)
same,normalized growth,"S. cerevisiae deletion strains, locus YJR016C, strain ILV3, stronger effect = lower value",0.985
same,normalized growth,"S. cerevisiae deletion strains, locus YJR066W, strain TOR1 (second series), stronger effect = lower value",0.212 (active)
same,normalized growth,"S. cerevisiae deletion strains, locus YJR066W, strain TOR1, stronger effect = lower value",0.121 (active)
same,normalized growth,"S. cerevisiae deletion strains, locus YKL048C, strain ELM1, stronger effect = lower value",0.511 (active)
same,normalized growth,"S. cerevisiae deletion strains, locus YKL067W, strain YNK1, stronger effect = lower value",0.567 (active)
same,normalized growth,"S. cerevisiae deletion strains, locus YKL193C, strain SDS22, stronger effect = lower value",0.989
same,normalized growth,"S. cerevisiae deletion strains, locus YKL203C, strain TOR2, stronger effect = lower value",0.233 (active)
same,normalized growth,"S. cerevisiae deletion strains, locus YLR113W, strain HOG1, stronger effect = lower value",0.137 (active)
same,normalized growth,"S. cerevisiae deletion strains, locus YLR133W, strain CKI1, stronger effect = lower value",0.446 (active)
same,normalized growth,"S. cerevisiae deletion strains, locus YLR403W, strain SFP1, stronger effect = lower value",0.557 (active)
same,normalized growth,"S. cerevisiae deletion strains, locus YML070W, strain DAK1, stronger effect = lower value",0.365 (active)
same,normalized growth,"S. cerevisiae deletion strains, locus YMR001C, strain CDC5, stronger effect = lower value",0.986
same,normalized growth,"S. cerevisiae deletion strains, locus YMR205C, strain PFK2 (second series), stronger effect = lower value",0.551 (active)
same,normalized growth,"S. cerevisiae deletion strains, locus YMR277W, strain FCP1, stronger effect = lower value",0.992
same,normalized growth,"S. cerevisiae deletion strains, locus YNL006W, strain LST8, stronger effect = lower value",0.986
same,normalized growth,"S. cerevisiae deletion strains, locus YNL020C, strain ARK1, stronger effect = lower value",0.415 (active)
same,normalized growth,"S. cerevisiae deletion strains, locus YNL161W, strain CBK1, stronger effect = lower value",0.986
same,normalized growth,"S. cerevisiae deletion strains, locus YNL183C, strain NPR1, stronger effect = lower value",0.169 (active)
same,normalized growth,"S. cerevisiae deletion strains, locus YNL207W, strain RIO2, stronger effect = lower value",0.955
same,normalized growth,"S. cerevisiae deletion strains, locus YNL222W, strain SSU72, stronger effect = lower value",0.974
same,normalized growth,"S. cerevisiae deletion strains, locus YNL307C, strain MCK1 (second series), stronger effect = lower value",0.644
same,normalized growth,"S. cerevisiae deletion strains, locus YOL078W, strain AVO1, stronger effect = lower value",0.985
same,normalized growth,"S. cerevisiae deletion strains, locus YOL136C, strain PFK27, stronger effect = lower value",0.398 (active)
same,normalized growth,"S. cerevisiae deletion strains, locus YOR061W, strain CKA2, stronger effect = lower value",0.59 (active)
same,normalized growth,"S. cerevisiae deletion strains, locus YOR119C, strain RIO1, stronger effect = lower value",0.341 (active)
same,normalized growth,"S. cerevisiae deletion strains, locus YOR231W, strain MKK1, stronger effect = lower value",0.129 (active)
same,normalized growth,"S. cerevisiae deletion strains, locus YOR329C, strain SCD5, stronger effect = lower value",0.984
same,normalized growth,"S. cerevisiae deletion strains, locus YPL031C, strain PHO85, stronger effect = lower value",0.276 (active)
same,normalized growth,"S. cerevisiae deletion strains, locus YPL153C, strain RAD53, stronger effect = lower value",0.184 (active)
same,normalized growth,"S. cerevisiae deletion strains, locus YPL204W, strain HRR25, stronger effect = lower value",0.268 (active)
same,normalized growth,"S. cerevisiae deletion strains, locus YPL209C, strain IPL1, stronger effect = lower value",0.976
same,normalized growth,"S. cerevisiae deletion strains, locus YPL256C, strain CLN2, stronger effect = lower value",0.137 (active)
same,normalized growth,"S. cerevisiae deletion strains, locus YPR025C, strain CCL1, stronger effect = lower value",0.98
same,normalized growth,"S. cerevisiae deletion strains, locus YPR106W, strain ISR1, stronger effect = lower value",1
same,normalized growth,"S. cerevisiae deletion strains, locus YPR111W, strain DBF20, stronger effect = lower value",0.944
same,normalized growth,"S. cerevisiae deletion strains, strain NNK1, stronger effect = lower value",0.94
same,normalized growth,"S. cerevisiae deletion strains, strain TSCII, stronger effect = lower value",0.985
